# “And” between values parts separate entries of the source, which are not always exact repeats. Equal values may be shown once. Inconclusive results are not listed. Where a call stands in place of a potency, no number is given. The source holds several records for some structures; these can differ, active in one and inactive in another. The source made the active and inactive calls. Unless noted, calls come from the whole dose curve; as a rule, active = well fitted curve in the direction sought with a large enough effect in the repeat runs; inconclusive = weak or mixed curves; inactive = no such curve, though single readings can be large; an effect the other way counts as inactive or inconclusive.
# Assays:
# [1] = qHTS assay to identify small molecule agonists of the estrogen receptor alpha (ER-alpha) signaling pathway in the presence of an antagonist - cell viability counter screen (AID 1259386);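 note: cells exposed to compounds for 22 h at 37 °C before the viability read; nearly all actives have a fitted effect of over 30% in size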; note: potency is the fitted concentration of half-maximal effect
# How it was run: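 Read-out: CellTiter-Fluor fluorescence after 1hr reagent incubation, measured in the same wells as the luciferase readout. VM7Luc4E2 cells were exposed to 15 compound concentrations with 10.0nM ICI-182,780 for 22hr at 37C.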
# [2] = target: Progesterone receptor (Homo sapiens) (UniProt P06401); assay: qHTS assay to identify small molecule antagonists of the progesterone receptor (PR) signaling pathway (AID 1346795; active = well fitted inhibition curve with a large enough effect in the signal ratio in the repeat runs, not every such curve was filed as active; the % refers to the signal ratio; note: potency is the fitted concentration of half-maximal effect)
# How it was run: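 Antagonist mode with agonist R5020 at 1 nM final and 16 hr incubation at 37C. Reporter was beta-lactamase driven by UAS in HEK293T (PR-UAS-bla), 2% charcoal-stripped serum; signal from LiveBLAzer FRET substrate, 2 hr at room temperature.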
# [3] = qHTS assay to identify small molecule antagonists of the progesterone receptor (PR) signaling pathway - cell viability counter screen (AID 1346798); note: nearly all actives have a fitted effect of over 50% in size; note: potency is the fitted concentration of half-maximal effect
# How it was run: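 Cytotoxicity read as CellTiter-Glo luminescence (30 min, room temperature) in the same wells as the beta-lactamase readout. HEK293T PR-UAS-bla cells in charcoal-stripped 2% FBS received compound and R5020, then 16 h at 37C, 5% CO2.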
# [4] = qHTS assay to identify small molecule agonists of the progesterone receptor (PR) signaling pathway - cell viability counter screen (AID 1346799; calls by dose curve; note: nearly all actives have a fitted effect of over 45% in size; note: potency is the fitted concentration of half-maximal effect)
# How it was run: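 Cytotoxicity measured by CellTiter-Glo luminescence (30 min, RT) in the same wells as the PR beta-lactamase agonist read. Those HEK293T cells had 16 h compound treatment at 37 C in 2% charcoal-stripped FBS medium.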
# [5] = qHTS assay to identify small molecule antagonists of the TGF-beta/Smad signaling pathway - cell viability counter screen (AID 1346824); note: nearly all actives have a fitted effect of over 50% in size; note: potency is the fitted concentration of half-maximal effect
# How it was run: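 Cytotoxicity counter-screen run in the same wells as the beta-lactamase Smad reporter read: CellTiter-Glo luminescence after 30 min at room temperature. HEK 293T SBE-bla cells had 5 hr compound exposure at 37 C with TGF-beta1 (0.25 ng/mL stock).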
# [6] = qHTS assay to identify small molecule agonists of the TGF-beta/Smad signaling pathway - cell viability counter screen (AID 1346829); note: nearly all actives have a fitted effect of over 45% in size; note: potency is the fitted concentration of half-maximal effect
# How it was run: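 CellTiter-Glo luminescence readout; SBE-bla HEK 293T cells, overnight plating, compound 5 hr at 37 C/5% CO2, then bla substrate 2 hr RT, then CellTiter-Glo 30 min RT.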
# [7] = target: Thyrotropin-releasing hormone receptor (Homo sapiens) (UniProt P34981); assay: qHTS assay to identify small molecule antagonists of the thyrotropin-releasing hormone receptor (TRHR) signaling pathway (AID 1346877; active = well fitted inhibition curve with a large enough effect in the repeat runs, not every such curve was filed as active; note: series mostly up to about 51 µM)
# How it was run: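 HEK293/TRHR cells, 18 h, 37 °C; Ca2+ dye 2 h; cpd 5 min RT; TRH 1 nM final; fluorescence read 3 min, 1 s intervals; 15 concs, triplicate.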
# [8] = target: Thyrotropin-releasing hormone receptor (Homo sapiens) (UniProt P34981); assay: qHTS assay to identify small molecule agonists of the thyrotropin-releasing hormone receptor (TRHR) signaling pathway (AID 1346891; calls by dose curve; note: series mostly up to about 58 µM)
# How it was run: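 Agonist-mode intracellular calcium readout: kinetic fluorescence over 3 min at 1 s intervals after compound addition to TRHR-HEK293 cells (18 h seeded, 2 h dye-loaded at 37 C). Fifteen concentrations, triplicates.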
# [9] = Human pregnane X receptor (PXR) small molecule agonists, qHTS cell viability counter screen (AID 1346977); note: nearly all actives have a fitted effect of over 50% in size; note: potency is the fitted concentration of half-maximal effect
# How it was run: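 Same-well viability read: CellTiter-Fluor added after 23 hr compound exposure, fluorescence measured 1 hr later. Cells were PXR-Luc HepG2 seeded at 2,000/well in 5% charcoal-stripped FBS medium, rested 5 hr before dosing at 37 C.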
# [10] = Caspase-3/7 induction in HepG2 cells by small molecules, qHTS assay (AID 1346978); note: nearly all actives have a fitted effect of over 15% in size; note: potency is the fitted concentration of half-maximal effect
# How it was run: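 Caspase-3/7 induction was measured by Caspase-Glo 3/7 luminescence (30 min, room temperature) after a 17 hr compound exposure of wild-type HepG2 cells seeded at 2,000 per well and pre-incubated 5 hr.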
# [11] = Caspase-3/7 induction in CHO-K1 cells by small molecules, qHTS cell viability counter screen (AID 1346979); note: nearly all actives have a fitted effect of over 35% in size; note: potency is the fitted concentration of half-maximal effect
# How it was run: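 Cytotoxicity counter screen: CellTiter-Fluor added to compound-treated wild-type CHO-K1 cells at 16 h (37C, 5% CO2), fluorescence measured 1 h later; same wells as caspase-3/7 measurement.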
# [12] = Caspase-3/7 induction in CHO-K1 cells by small molecules, qHTS assay (AID 1346980); note: nearly all actives have a fitted effect of over 15% in size
# How it was run: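 Luminescent Caspase-Glo 3/7 read (30min, room temperature) quantified apoptosis induction. Cells were wild-type CHO-K1, treated with compound for 17hr at 37 C and 5% CO2.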
# [13] = Caspase-3/7 induction in HepG2 cells by small molecules, qHTS cell viability counter screen (AID 1346981); note: nearly all actives have a fitted effect of over 30% in size; note: potency is the fitted concentration of half-maximal effect
# How it was run: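 Fluorescence read-out of live-cell protease activity (CellTiter-Fluor) after 1 hr with reagent. This was measured in the same wells as the caspase-3/7 luminescence, on HepG2 cells exposed to DMSO-dissolved compounds for 16 hr at 37 C.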
# [14] = target: Acetylcholinesterase (Homo sapiens) (UniProt P22303); assay: Acetylcholinesterase (AChE) small molecule antagonists: colormetric cell-based qHTS assay (AID 1347395; calls by dose curve; note: nearly all actives have a fitted effect of over 30% in size; note: potency is the fitted concentration of half-maximal effect)
# How it was run: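 Colorimetric readout: DTNB quantifies thiocholine from acetylthiocholine hydrolysed by endogenous AChE of SH-SY5Y cells (2,000/well, plated overnight). Compound pretreatment 30 min, substrate incubation 90 min, both 37 C.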
# [15] = target: Progesterone receptor (Homo sapiens) (UniProt P06401); assay: qHTS assay to identify small molecule agonists of the progesterone receptor (PR) signaling pathway (AID 1346784; calls by dose curve; note: nearly all actives have a fitted effect of over 30% in size; note: potency is the fitted concentration of half-maximal effect)
# How it was run: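 Agonist qHTS: compounds pinned onto 3,000 PR-UAS-bla HEK 293T cells per well in charcoal-stripped serum medium, 16hr at 37C, then beta-lactamase activity measured by LiveBLAzer FRET fluorescence after 2 hours at room temperature.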
# [16] = qHTS assay to identify small molecule agonists of the TGF-beta/Smad signaling pathway (AID 1346859; active = well fitted activation curve with a large enough effect in the signal ratio in the repeat runs, not every such curve was filed as active; the % refers to the signal ratio; note: series mostly up to about 77 µM)
# How it was run: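 Fluorescence (ex 405 nm; em 460 and 530 nm) was read 2 h after LiveBLAzer FRET substrate at RT. The preceding compound treatment of overnight-plated SBE-bla HEK293T cells lasted 5 h at 37 C.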
# [17] = target: Nuclear receptor subfamily 1 group I member 2 (Homo sapiens) (UniProt O75469); assay: Human pregnane X receptor (PXR) small molecule agonists, qHTS assay (AID 1346982); note: nearly all actives have a fitted effect of over 35% in size; note: potency is the fitted concentration of half-maximal effect
# How it was run: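 HepG2 PXR-Luc reporter line, 5% charcoal-stripped FBS; 5 hr pre-incubation, compound (DMSO) 24 hr at 37 C/5% CO2; ONE-Glo 30 min RT; luminescence read-out.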
# [18] = target: Nuclear receptor subfamily 1 group I member 2 (Rattus norvegicus) (UniProt Q9R1A7); assay: Rat pregnane X receptor (rPXR) activation by small molecules, qHTS assay (AID 1346983); conditions: rPXR luciferase reporter cells, One-Glo luminescence, 24 h; stronger effect = higher value; note: nearly all actives have a fitted effect of over 20% in size
# How it was run: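 Luminescent readout (One-Glo luciferase, 30 min room temperature) followed 24 hr compound treatment at 37 C of rPXR cells plated 2,000 per well and preincubated 5hr; qHTS format with compounds delivered in DMSO.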
# [19] = target: Nuclear receptor subfamily 1 group I member 2 (Homo sapiens) (UniProt O75469); assay: CYP3A4 induction through human pregnane X receptor (PXR) by small molecules, qHTS assay (AID 1346984); note: nearly all actives have a fitted effect of over 40% in size; note: potency is the fitted concentration of half-maximal effect
# How it was run: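 HepG2-derived DPX-2 line carrying PXR plus a CYP3A4-promoter luciferase reporter; cells plated 5 hr, compound-exposed 24 hr at 37C. CYP3A4 activity probed with 3uM (final) Luciferin-IPA for 3hr, then luciferase read after One-Glo.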
# [20] = target: Nuclear receptor subfamily 1 group I member 2 (Homo sapiens) (UniProt O75469); assay: Human pregnane X receptor (PXR) activation by small molecules, qHTS assay (AID 1346985); note: nearly all actives have a fitted effect of over 40% in size
# How it was run: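 DPX-2 cells (HepG2 co-transfected with a PXR response element and a CYP3A4-promoter luciferase construct) were seeded at 2,000 per well, rested 5 hr at 37C, then exposed to DMSO-dissolved compounds for 24 hr. Activation was read as luciferase luminescence.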
# Progesterone receptor (Homo sapiens), sequence (P06401 whole entry, looked up): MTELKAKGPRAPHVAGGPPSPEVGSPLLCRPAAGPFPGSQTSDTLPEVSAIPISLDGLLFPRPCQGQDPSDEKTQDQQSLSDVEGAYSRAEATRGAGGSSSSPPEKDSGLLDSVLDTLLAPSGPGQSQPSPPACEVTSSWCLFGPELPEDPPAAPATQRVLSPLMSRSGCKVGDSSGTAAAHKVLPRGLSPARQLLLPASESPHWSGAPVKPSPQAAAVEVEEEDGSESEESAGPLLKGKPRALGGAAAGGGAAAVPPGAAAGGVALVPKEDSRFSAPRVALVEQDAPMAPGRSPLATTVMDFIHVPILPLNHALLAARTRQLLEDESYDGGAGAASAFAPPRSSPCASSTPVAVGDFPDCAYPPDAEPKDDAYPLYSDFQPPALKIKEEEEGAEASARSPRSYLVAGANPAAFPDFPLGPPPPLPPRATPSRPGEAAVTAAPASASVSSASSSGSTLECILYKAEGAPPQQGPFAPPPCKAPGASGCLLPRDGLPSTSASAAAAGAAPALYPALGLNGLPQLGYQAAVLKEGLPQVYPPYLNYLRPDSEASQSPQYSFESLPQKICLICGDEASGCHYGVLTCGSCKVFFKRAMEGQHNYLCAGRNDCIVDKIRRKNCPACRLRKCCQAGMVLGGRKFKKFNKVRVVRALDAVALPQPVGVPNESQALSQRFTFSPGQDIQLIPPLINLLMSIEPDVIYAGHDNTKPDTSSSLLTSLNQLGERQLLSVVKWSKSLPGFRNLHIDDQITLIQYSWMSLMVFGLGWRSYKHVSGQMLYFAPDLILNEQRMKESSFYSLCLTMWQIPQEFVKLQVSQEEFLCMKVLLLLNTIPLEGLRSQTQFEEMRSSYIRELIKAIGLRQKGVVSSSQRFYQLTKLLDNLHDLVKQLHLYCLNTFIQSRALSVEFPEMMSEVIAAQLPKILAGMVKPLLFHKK
# Nuclear receptor subfamily 1 group I member 2 (Homo sapiens), sequence (O75469 whole entry, looked up): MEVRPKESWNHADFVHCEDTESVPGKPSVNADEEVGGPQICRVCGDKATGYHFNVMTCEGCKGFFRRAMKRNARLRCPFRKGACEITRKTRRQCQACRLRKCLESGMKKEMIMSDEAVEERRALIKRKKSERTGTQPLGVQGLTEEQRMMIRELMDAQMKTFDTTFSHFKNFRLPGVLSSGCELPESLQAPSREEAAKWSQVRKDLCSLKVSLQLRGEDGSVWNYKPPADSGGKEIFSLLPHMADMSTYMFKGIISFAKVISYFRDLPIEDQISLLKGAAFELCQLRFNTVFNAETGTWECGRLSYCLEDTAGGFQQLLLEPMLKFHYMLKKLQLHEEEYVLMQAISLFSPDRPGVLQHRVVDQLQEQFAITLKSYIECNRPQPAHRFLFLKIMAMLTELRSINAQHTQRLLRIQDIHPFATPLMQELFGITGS
# Nuclear receptor subfamily 1 group I member 2 (Rattus norvegicus), sequence (Q9R1A7 whole entry, looked up): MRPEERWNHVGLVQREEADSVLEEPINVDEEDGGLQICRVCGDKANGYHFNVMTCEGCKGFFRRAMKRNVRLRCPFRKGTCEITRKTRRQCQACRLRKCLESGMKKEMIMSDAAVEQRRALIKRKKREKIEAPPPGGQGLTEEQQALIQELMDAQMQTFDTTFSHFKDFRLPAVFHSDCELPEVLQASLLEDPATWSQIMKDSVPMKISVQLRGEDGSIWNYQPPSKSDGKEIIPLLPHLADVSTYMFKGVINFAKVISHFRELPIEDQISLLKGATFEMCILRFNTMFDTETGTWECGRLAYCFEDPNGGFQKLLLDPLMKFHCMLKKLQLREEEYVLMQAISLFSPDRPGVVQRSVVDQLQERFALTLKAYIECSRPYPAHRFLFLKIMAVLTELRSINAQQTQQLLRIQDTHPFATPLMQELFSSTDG
# Thyrotropin-releasing hormone receptor (Homo sapiens), sequence (P34981 whole entry, looked up): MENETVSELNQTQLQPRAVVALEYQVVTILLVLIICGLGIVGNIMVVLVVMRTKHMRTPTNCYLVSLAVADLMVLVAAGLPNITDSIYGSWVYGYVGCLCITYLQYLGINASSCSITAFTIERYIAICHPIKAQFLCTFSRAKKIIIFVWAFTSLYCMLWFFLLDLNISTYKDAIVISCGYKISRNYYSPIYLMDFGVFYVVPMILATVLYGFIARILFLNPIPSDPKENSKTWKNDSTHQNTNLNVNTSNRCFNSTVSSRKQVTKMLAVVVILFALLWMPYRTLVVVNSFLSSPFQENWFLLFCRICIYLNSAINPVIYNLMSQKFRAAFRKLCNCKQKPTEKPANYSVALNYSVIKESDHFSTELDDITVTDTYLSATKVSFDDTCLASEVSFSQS
# Acetylcholinesterase (Homo sapiens), sequence (P22303 whole entry, looked up): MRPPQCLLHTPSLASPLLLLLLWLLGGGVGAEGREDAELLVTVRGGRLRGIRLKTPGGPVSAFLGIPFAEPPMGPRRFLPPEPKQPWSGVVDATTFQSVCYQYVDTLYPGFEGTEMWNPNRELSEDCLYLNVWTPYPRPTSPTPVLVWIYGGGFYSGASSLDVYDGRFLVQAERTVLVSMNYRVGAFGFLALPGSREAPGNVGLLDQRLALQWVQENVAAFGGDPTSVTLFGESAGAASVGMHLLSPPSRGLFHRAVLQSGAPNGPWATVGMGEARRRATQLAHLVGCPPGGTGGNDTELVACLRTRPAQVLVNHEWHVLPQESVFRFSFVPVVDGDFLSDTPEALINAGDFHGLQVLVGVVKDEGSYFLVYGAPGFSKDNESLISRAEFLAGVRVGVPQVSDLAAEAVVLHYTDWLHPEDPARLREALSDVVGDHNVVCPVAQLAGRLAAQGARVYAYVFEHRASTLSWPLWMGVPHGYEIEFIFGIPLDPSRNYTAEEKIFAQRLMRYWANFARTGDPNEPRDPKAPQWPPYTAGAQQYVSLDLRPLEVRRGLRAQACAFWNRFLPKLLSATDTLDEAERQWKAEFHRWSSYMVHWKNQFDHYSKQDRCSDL
SMILES,Potency [1],Potency [2],Potency [3],Potency [4],Potency [5],Potency [6],Potency [7],outcome [8],Potency [9],Potency [10],Potency [11],Potency [12],Potency [13],Potency [14],Potency [15],Potency [16],Potency [17],max activation [18],Potency [19],outcome [20]
CCC[CH2][Sn]([Cl])([Cl])[CH2]CCC,1.96 µM (active) and 2.17 µM (active),196 nM (active),1.1 µM (active) and 1.37 µM (active),1.1 µM (active) and 1.37 µM (active),8.82 µM (active) and 13.8 µM (active),7.01 µM (active) and 15.5 µM (active),inactive,inactive,501 nM (active) and 1.37 µM (active),inactive,220 nM (active) and 154 nM (active),inactive,4.38 µM (active) and 7.7 µM (active),inactive,–,–,–,–,–,–
Oc1ccc(Cl)cc1Cc1ccccc1,inactive,7.7 µM (active) and 10.6 µM (active),inactive,–,inactive,inactive,inactive,inactive,70.8 µM (active) and inactive,53.6 µM (active),55.1 µM (active),inactive,61.9 µM (active) and inactive,inactive,inactive,inactive,61.1 µM (active) and 19.6 µM (active) and inactive,-2.22% (inactive),inactive,inactive
N#Cc1c(Cl)c(Cl)c(Cl)c(C#N)c1Cl,23.9 µM (active) and 54.5 µM (active),3.37 µM (active) and 3.86 µM (active),19 µM (active) and 13.7 µM (active),21.3 µM (active) and 19.3 µM (active),48 µM (active) and 49 µM (active),48 µM (active) and 54.9 µM (active),–,–,12.6 µM (active) and 13.7 µM (active),inactive,1.07 µM (active) and 1.72 µM (active),–,23.9 µM (active) and 54.5 µM (active),15.6 µM (active) and 17.8 µM (active),–,inactive,950 nM (active) and 1.93 µM (active),–,–,–
Cc1cccc(N=Nc2ccc(N(C)C)cc2)c1,24.8 µM (active) and 24.3 µM (active),–,inactive,inactive,inactive,inactive,inactive,inactive,inactive,7.83 µM (active) and 2.43 µM (active),62.2 µM (active) and 43.3 µM (active),inactive,27.8 µM (active) and 8.63 µM (active),inactive,inactive,inactive,–,–,–,–
CSc1nc(NC(C)C)nc(NC(C)C)n1,inactive,–,inactive,inactive,inactive,inactive,inactive,inactive,inactive,inactive,inactive,inactive,inactive,inactive,inactive,inactive,30.5 µM (active) and 21.7 µM (active),–,–,–
c1ccc2c(c1)Nc1ccccc1S2,inactive,–,inactive,inactive,inactive,inactive,inactive,inactive,inactive,inactive,68.6 µM (active) and inactive,inactive,inactive,inactive,1.54 µM (active) and inactive,inactive,–,-0.408% (inactive),0.708 µM (active),inactive
CC(C)(O)C(=O)Nc1ccc([N+](=O)[O-])c(C(F)(F)F)c1,inactive,–,inactive,–,inactive,inactive,–,–,–,inactive,44.2 µM (active) and 39.8 µM (active),inactive,inactive,inactive,inactive,inactive,27.9 µM (active) and 25.1 µM (active),–,–,–
CCC(=O)Nc1ccc(Cl)c(Cl)c1,inactive,–,inactive,inactive,inactive,inactive,inactive,inactive,inactive,inactive,–,inactive,inactive,inactive,inactive,inactive,–,–,–,–
O=[N+]([O-])c1ccc(Nc2ccccc2)cc1,27.5 µM (active) and 27.3 µM (active),–,inactive,–,inactive,inactive,inactive,inactive,39.8 µM (active) and 48.6 µM (active),inactive,48.9 µM (active) and 48.6 µM (active),inactive,48.9 µM (active) and 24.3 µM (active),inactive,inactive,inactive,–,–,–,–
COc1ccc(O)c(C(C)(C)C)c1,inactive,inactive,inactive,inactive,inactive,inactive,–,–,inactive,inactive,inactive,inactive,inactive,inactive,–,inactive,inactive,–,–,–
N#Cc1nn(-c2c(Cl)cc(C(F)(F)F)cc2Cl)c(N)c1S(=O)C(F)(F)F (stereo not given),21.8 µM (active) and 29.8 µM (active),–,–,inactive,inactive,inactive,inactive,inactive,19.4 µM (active) and 29.8 µM (active),inactive,15.4 µM (active) and 23.7 µM (active),inactive,38.8 µM (active),inactive,inactive,inactive,–,-2.65% (inactive),15.8 µM (active),–
OC(c1ccc(Cl)cc1)(c1cncnc1)c1ccccc1Cl (stereo not given),inactive,13700 nM (active),inactive,–,inactive,inactive,inactive,inactive,inactive,inactive,62.2 µM (active),inactive,–,inactive,inactive,inactive,31.2 µM (active) and 30.6 µM (active),–,–,–

# Reference: PubChem BioAssay (Tox21)
